# Data reported in PubChem BioAssay.
# Active and inactive are the calls of the source. Unless noted, how the calls were made is not given here.
# Columns and labels:
# [1] = compound effects on lung adenocarcinoma cell viability – A549, calcein-AM fluorescence, 48 h, basal, profiling panel (AID 1162); settings: higher = more signal; further: test concentration not given here
# [2] = compound effects on differentiated 3T3-L1 adipocyte viability – cell-based, 3T3-L1 adipocytes, calcein-AM fluorescence, 48 h, basal, profiling panel (AID 1163); settings: 3T3-L1 adipocytes viability, higher = more signal; further: test concentration not given here
# [3] = compound effects on hepatocellular carcinoma cell viability – HepG2, calcein-AM fluorescence, 48 h, basal, profiling panel (AID 1164); settings: higher = more signal; further: test concentration not given here
# [4] = compound effects on multiple myeloma cell viability – MM1S, calcein-AM fluorescence, 48 h, basal, profiling panel (AID 1165); settings: higher = more signal;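 further: viability of MM1S multiple myeloma cells under basal unstimulated conditions; test concentration not given here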
# [5] = calcein-AM signal in unstimulated myeloma cells – cell-based, calcein-AM fluorescence, 48 h, PK04 Diversity Set, profiling panel (AID 1166); settings: RPMI8226 myeloma viability, higher = more signal;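 further: cells grown under basal conditions without added stimulus; test concentration not given here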
# [6] = JC-1 mitochondrial signal, unstimulated HepG2 cells – cell-based, JC-1 fluorescence, 24 h, 100 nL compound, profiling panel (AID 1167); settings: HepG2 mitochondrial potential, higher = more signal; further: test concentration not given here
# [7] = JC-1 mitochondrial signal, unstimulated adipocytes – cell-based, JC-1 fluorescence, 3T3-L1 adipocytes, 24 h, 100 nL compound, profiling panel (AID 1168); settings: JC-1 mitochondrial fluorescence, higher = more signal, called active from +8 up or from −8 down; further: test concentration not given here
# [8] = JC-1 mitochondrial signal, unstimulated myeloma cells – cell-based, JC-1 fluorescence, RPMI8226, 24 h, 100 nL compound, profiling panel (AID 1169); settings: JC-1 mitochondrial potential fluorescence, higher = more signal; further: test concentration not given here
# [9] = JC-1 mitochondrial signal, unstimulated MM1S myeloma – cell-based, JC-1 fluorescence, 24 h, 100 nL compound, profiling panel (AID 1170); settings: MM1S mitochondrial potential, higher = more signal; further: test concentration not given here
# [10] = resazurin metabolic signal in A549 cells – cell-based, resazurin fluorescence, 24 h, PK04 Diversity Set, profiling panel (AID 1171); settings: A549 viability, higher = more signal, called active from +8 up or from −8 down; further: test concentration not given here
# [11] = resazurin metabolic signal in HepG2 cells – cell-based, resazurin fluorescence, 24 h, PK04 Diversity Set, profiling panel (AID 1172); settings: HepG2 viability, higher = more signal; further: test concentration not given here
# [12] = budding yeast growth changes without added modifier – OD600, strain BY4716, 24 h, basal condition, primary screen (AID 1173); settings: S. cerevisiae BY4716 growth, OD600, 24 h; higher = more signal, called active from +8 up or from −8 down
# [13] = viability profiling in MM1S myeloma cells – cell-based, resazurin fluorescence, basal, 24 h, PK04 Diversity Set, profiling panel (AID 1174); settings: higher = more signal, called active from +8 up or from −8 down; further: test concentration not given here
# [14] = molecular target: Dihydroorotate dehydrogenase (quinone), mitochondrial (Plasmodium falciparum (isolate 3D7)) (UniProt Q08210); test: inhibition of P. falciparum DHODH – biochemical, C-terminal His tag, absorbance 600 nm, primary screen (AID 1175); settings: PfDHODH enzyme, DCIP absorbance 600 nm; higher = more signal, called active from +8 up or from −8 down;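 further: recombinant parasite enzyme with a five histidine tag at its C terminus; test concentration not given here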
# Chain of Dihydroorotate dehydrogenase (quinone), mitochondrial (Plasmodium falciparum (isolate 3D7)) (Q08210 whole entry, looked up): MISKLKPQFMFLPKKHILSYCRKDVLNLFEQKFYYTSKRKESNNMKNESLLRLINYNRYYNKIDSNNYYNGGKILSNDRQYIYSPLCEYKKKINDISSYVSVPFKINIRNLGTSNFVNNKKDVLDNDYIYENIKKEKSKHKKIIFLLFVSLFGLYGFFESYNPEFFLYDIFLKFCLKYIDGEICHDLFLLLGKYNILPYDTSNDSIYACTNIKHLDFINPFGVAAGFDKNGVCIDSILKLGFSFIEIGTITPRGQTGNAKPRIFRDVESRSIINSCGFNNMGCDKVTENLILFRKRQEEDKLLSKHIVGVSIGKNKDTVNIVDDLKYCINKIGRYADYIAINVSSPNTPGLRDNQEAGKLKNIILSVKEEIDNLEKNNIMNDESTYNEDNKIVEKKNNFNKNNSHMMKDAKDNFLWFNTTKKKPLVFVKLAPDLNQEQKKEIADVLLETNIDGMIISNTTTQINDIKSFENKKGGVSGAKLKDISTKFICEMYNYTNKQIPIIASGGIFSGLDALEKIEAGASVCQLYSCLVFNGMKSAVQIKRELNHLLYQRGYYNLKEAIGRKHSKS
# [15] = inhibition of PAO1 biofilm formation – strain PAO1, LB-PBS medium, absorbance 600 nm, primary screen (AID 1176); further: test concentration not given here; settings: P. aeruginosa PAO1 growth/biofilm, A600, 12 h; higher = more signal
# [16] = growth modulation of vineyard yeast isolate – strain RM11-1a, OD600, basal, 24 h, primary screen (AID 1177);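 further: cultures grown under basal conditions with no added stressor; test concentration not given here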; settings: S. cerevisiae RM11-1a growth, OD600, 24 h; higher = more signal, called active from +8 up or from −8 down
# [17] = growth of efflux-deficient E. coli DRC39 – strain DRC39, OD650, 24 h, E. coli filamentation inducers, primary screen (AID 1178);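 further: growth measured as culture turbidity by optical density at 650 nm; test concentration not given here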; settings: E. coli DRC39 acrAB, higher = more signal, called active from +8 up or from −8 down
# [18] = growth of efflux-deficient E. coli DRC39 – strain DRC39, OD650, 48 h, E. coli filamentation inducers, primary screen (AID 1179);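 further: screen aims at cell division blockers that make cells filament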; settings: E. coli DRC39 delta-acrAB growth, higher = more signal, called active from +8 up or from −8 down
# [19] = viability profiling in RPMI8226 myeloma cells – cell-based, resazurin fluorescence, basal, 24 h, PK04 Diversity Set, profiling panel (AID 1180); settings: higher = more signal;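 further: RPMI8826 multiple myeloma cell line at 5000 cells per well; test concentration not given here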
# [20] = molecular target: E3 ubiquitin-protein ligase XIAP (Homo sapiens) (UniProt P98170); test: small molecules binding XIAP protein – biophysical, small-molecule microarray, fluorescence 635 nm, primary screen (AID 1181); settings: higher = more signal;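 further: score merges 667 nm emission and signal to noise over triplicate slides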
# Chain of E3 ubiquitin-protein ligase XIAP (Homo sapiens) (P98170 whole entry, looked up): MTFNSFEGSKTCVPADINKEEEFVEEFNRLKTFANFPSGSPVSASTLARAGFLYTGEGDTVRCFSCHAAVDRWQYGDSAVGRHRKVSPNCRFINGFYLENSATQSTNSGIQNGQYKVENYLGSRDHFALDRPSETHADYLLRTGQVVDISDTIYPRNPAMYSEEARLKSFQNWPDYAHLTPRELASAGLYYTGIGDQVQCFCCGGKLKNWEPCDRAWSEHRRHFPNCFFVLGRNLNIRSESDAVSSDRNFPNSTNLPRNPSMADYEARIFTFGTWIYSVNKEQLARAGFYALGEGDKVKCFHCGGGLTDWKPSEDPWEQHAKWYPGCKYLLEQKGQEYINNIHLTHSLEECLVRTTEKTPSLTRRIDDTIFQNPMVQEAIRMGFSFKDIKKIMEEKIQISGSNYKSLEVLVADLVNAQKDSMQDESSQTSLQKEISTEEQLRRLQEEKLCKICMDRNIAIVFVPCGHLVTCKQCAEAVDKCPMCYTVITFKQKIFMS
Structure (SMILES),z-score [1],z-score [2],z-score [3],z-score [4],z-score [5],z-score [6],z-score [7],z-score [8],z-score [9],z-score [10],z-score [11],z-score [12],z-score [13],composite z-score [14],z-score [15],z-score [16],z-score [17],z-score [18],z-score [19],composite z-score [20]
COCCOC(=O)N1C(=O)[C@@]2(c3cc(C#CCNC(N)=O)ccc31)[C@H](c1ccc(O)cc1)N1[C@H](c3ccccc3)[C@H](c3ccccc3)OC(=O)[C@H]1[C@@H]2C(N)=O,1.66,-0.654,0.405,0.337,-0.933,2.07,-0.0574 (inactive),-0.932,-0.139,0.934 (inactive),1.18,0.282 (inactive),-0.96 (inactive),0.329 (inactive),0.0568 (inactive),0.203 (inactive),0.507 (inactive),1.28 (inactive),-0.938,0.0372
COc1ccc(C#Cc2ccc3c(c2)[C@]2(C(=O)N3)[C@H](C(=O)N3CCCCCCC3)[C@H]3C(=O)O[C@H](c4ccccc4)[C@H](c4ccccc4)N3[C@@H]2c2ccc(O)cc2)cc1,-0.636,1.61,-0.984,0.171,-1.05,-1.2,1.34 (inactive),-0.582,-0.191,0.601 (inactive),0.629,0.299 (inactive),0.697 (inactive),-8.52 (active),1.19 (inactive),0.136 (inactive),-0.45 (inactive),-0.601 (inactive),0.428,-0.0149
COCCOC(=O)N1C(=O)[C@@]2(c3cc(C#CC4=CCCCC4)ccc31)[C@H](c1ccc(O)cc1)N1[C@H](c3ccccc3)[C@H](c3ccccc3)OC(=O)[C@H]1[C@@H]2C(=O)NC[C@H](O)c1ccccc1,-0.309,-0.539,0.778,-1.3,-3.84,-1.83,2.04 (inactive),-1.08,-1.06,-2.06 (inactive),-1.35,0.237 (inactive),-2.48 (inactive),-0.495 (inactive),1.29 (inactive),1.94 (inactive),-0.396 (inactive),0.478 (inactive),-2.55,0.0471
CCOC(=O)C1=CCC(c2ccco2)N(S(=O)(=O)c2ccc(C)cc2)C1 (stereo not given),-0.373,0.279,0.34,-2.93,-1.64,-0.843,-1.32 (inactive),0.733,-2.11,0.326 (inactive),1.18,-4.03 (inactive),0.123 (inactive),-2.2 (inactive),-0.253 (inactive),-0.749 (inactive),0.234 (inactive),1.34 (inactive),0.769,0.424
COCCOC(=O)N1C(=O)[C@@]2(c3cc(C#CCC(C(=O)OC)C(=O)OC)ccc31)[C@H](c1ccc(O)cc1)N1[C@H](c3ccccc3)[C@H](c3ccccc3)OC(=O)[C@H]1[C@@H]2C(=O)NC[C@H](O)c1ccccc1,-0.61,0.0453,-0.0754,-1.92,-4.3,-0.689,-1.16 (inactive),-1.08,-0.91,0.691 (inactive),1.78,-0.149 (inactive),0.6 (inactive),0.407 (inactive),-0.489 (inactive),0.592 (inactive),0.416 (inactive),-0.228 (inactive),-2.51,-0.187
COC(=O)[C@@]1(Cc2ccccc2)[C@H]2c3cc(C(=O)N4CCCC4)n(CCSCCO)c3C[C@H]2CN1C(=O)c1ccccc1,-0.52,0.629,0.422,-0.451,-0.874,0.59,-1.19 (inactive),0.26,0.0172,-0.845 (inactive),-1.19,0.712 (inactive),-1.63 (inactive),-0.337 (inactive),0.824 (inactive),0.53 (inactive),-1.01 (inactive),-0.853 (inactive),-1.68,0.361
COC(=O)[C@@]1(Cc2ccc(F)cc2)[C@H]2c3cc(C(=O)N(C)C)n(Cc4ccc(O)c(OC)c4)c3C[C@H]2CN1C(=O)c1ccccc1,0.511,0.997,-0.269,-0.0229,-1.92,0.766,-0.475 (inactive),-0.379,-1.63,-0.88 (inactive),-0.338,1.15 (inactive),0.0463 (inactive),-0.764 (inactive),1.72 (inactive),0.301 (inactive),0.373 (inactive),-1.35 (inactive),-0.997,0.0812
O=C1C2C=CC(C(O)c3ccc(I)cc3)N(Nc3ccccc3)C2C(=O)N1c1ccccc1 (stereo not given),0.0685,-0.748,0.1,0.196,-0.311,-2.3,-1.3 (inactive),-0.865,-0.603,-0.393 (inactive),-1.04,-2.16 (inactive),-1.38 (inactive),0.45 (inactive),1.58 (inactive),-0.208 (inactive),-1.07 (inactive),-0.28 (inactive),-0.312,0.162
CCOC(=O)C=Cc1ccccc1O,-0.759,0.234,-0.944,0.226,-0.529,-0.503,-0.35 (inactive),-0.986,-1.64,0.0931 (inactive),-0.193,-9.29 (active),-0.056 (inactive),-0.576 (inactive),0.0236 (inactive),-8.46 (active),-0.0367 (inactive),-0.276 (inactive),-0.234,0.125
